Measurements: PubChem BioAssay
Activity calls are given as the source filed them. Unless noted, no rule for the calls is given here.

Tests used:
[1] = system: Wnt5a (protein binding on small-molecule microarray); experiment: Wnt5a binders on small-molecule microarray, primary screen, biophysical, 635/667 nm fluorescence (AID 1142); details: 635 nm fluorescence, higher = more signal;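 also: fluorescence read at 667 nm with signal to noise per printed feature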
[2] = cell viability in Huh7 cells, primary screen, cytotoxicity control for HCV replication inhibitor project, CellTiter-Glo luminescence, basal, 48 h (AID 1143); details: Huh7 HCV replicon, higher = more signal, called active from +8 up or from −8 down;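 also: Huh7 hepatoma cells carrying a hepatitis C replication reporter with no stimulus; test concentration not given here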
[3] = P. aeruginosa biofilm formation inhibitors, primary screen, PAO1 strain, BacTiter-Glo luminescence, LB-PBS (AID 1144); details: 12 h, higher = more signal
[4] = CREB reporter modulators without forskolin, primary screen, cell-based, PC12, CRE-LacZ reporter, unstimulated (AID 1145); details: no forskolin, luminescence, 4.5 h, higher = more signal, called active from +8 up or from −8 down
[5] = CREB reporter modulators under forskolin, primary screen, cell-based, PC12, CRE-LacZ reporter, forskolin-stimulated (AID 1146); details: luminescence, 4.5 h, higher = more signal, called active from +8 up or from −8 down;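 also: PC12 cells with 6xCRE LacZ reporter stimulated by forskolin 10 µM; beta-galactosidase reporter signal reflecting CREB driven transcription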
[6] = target: Streptavidin (Streptomyces avidinii) (UniProt P22629); experiment: streptavidin binders on small-molecule microarray, primary screen, artefact control for SMM compound annotation, biophysical, 635/667 nm fluorescence (AID 1147); details: streptavidin binding, higher = more signal;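 also: signal reflects streptavidin binding to arrayed compounds as a control protein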
Chain of Streptavidin (Streptomyces avidinii) (P22629 whole entry, looked up): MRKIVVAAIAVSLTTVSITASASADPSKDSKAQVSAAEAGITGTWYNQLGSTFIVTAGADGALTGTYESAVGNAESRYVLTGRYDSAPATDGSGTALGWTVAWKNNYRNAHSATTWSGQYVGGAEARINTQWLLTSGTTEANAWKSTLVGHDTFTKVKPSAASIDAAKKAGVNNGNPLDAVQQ

[7] = small-molecule binders of probe aInhba, primary screen, biochemical, small-molecule microarray, 635/667 nm fluorescence (AID 1148); details: higher = more signal;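 also: score merges 667nm spot fluorescence with signal-to-noise for antibody binding to printed compounds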
[8] = target: Torsin-1A (Homo sapiens) (UniProt O14656); experiment: torsin A binders from cell lysate, primary screen, small-molecule microarray, wild-type, 635/667 nm (AID 1149); details: COS7 hTOR1A-WT lysate, 635 nm fluorescence, higher = more signal
Chain of Torsin-1A (Homo sapiens) (O14656 whole entry, looked up): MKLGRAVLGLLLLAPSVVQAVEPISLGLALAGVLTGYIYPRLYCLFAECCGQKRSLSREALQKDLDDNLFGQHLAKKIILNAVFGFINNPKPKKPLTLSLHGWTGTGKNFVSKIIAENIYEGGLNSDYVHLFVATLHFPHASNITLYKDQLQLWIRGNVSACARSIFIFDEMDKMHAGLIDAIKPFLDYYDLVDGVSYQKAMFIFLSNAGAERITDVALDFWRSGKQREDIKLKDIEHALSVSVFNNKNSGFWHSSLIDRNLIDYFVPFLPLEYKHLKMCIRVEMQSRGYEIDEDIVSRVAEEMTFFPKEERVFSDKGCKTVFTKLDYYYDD

[9] = target: Torsin-1A (Homo sapiens) (UniProt O14656); experiment: small-molecule binders of mutant TOR1A in lysate, primary screen, cell lysate, small-molecule microarray, COS7 lysate, 635/667 nm fluorescence (AID 1150); details: COS7 hTOR1A mutant lysate, 635 nm fluorescence, higher = more signal;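 also: score pools 667 nm emission and signal to noise measuring lysate protein binding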
[10] = system: Sonic hedgehog protein (Shh); experiment: small-molecule binders of Shh protein, primary screen, biochemical, small-molecule microarray, 635/667 nm fluorescence (AID 1151); details: small-molecule microarray binding, 635 nm fluorescence; higher = more signal;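 also: Shh protein binding to compounds spotted on small-molecule microarray slides; score combines spot fluorescence intensity with signal-to-noise across triplicate slides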
[11] = E. coli DRC41 culture turbidity changes, primary screen, E. coli filamentation inducer project, strain DRC41, OD650, 48 h (AID 1152);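 also: E. coli MC1000 strain DRC41 lacking acrAB efflux pump and sulA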; details: E. coli DRC41 (acrAB sulA), higher = more signal, called active from +8 up or from −8 down
[12] = small-molecule binders of probe aLefty1, primary screen, biochemical, small-molecule microarray, 635/667 nm fluorescence (AID 1153); details: higher = more signal;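 also: score merges spot fluorescence with signal-to-noise ratio from the scanned slide images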
[13] = PSAC antagonists in infected red cells, primary screen, cell-based, P. falciparum Indochina, OD700, 1 h (AID 1154); details: P. falciparum Indochina infected RBC osmotic lysis, higher = more signal, called active from +8 up or from −8 down
[14] = PSAC antagonists in infected red cells, primary screen, cell-based, P. falciparum Indochina, OD700, 2 h (AID 1155);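 also: lysis reports solute entry through the parasite surface anion channel PSAC; channel blockers reduce lysis of infected cells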; details: P. falciparum Indochina infected erythrocytes, osmotic lysis OD700; higher = more signal, called active from +8 up or from −8 down
[15] = osmotic lysis modulators in infected erythrocytes, primary screen, PSAC antagonist project, cell-based, P. falciparum Indochina, OD700, 3 h (AID 1156); details: higher = more signal, called active from +8 up or from −8 down
[16] = PSAC antagonists in infected red cells, primary screen, cell-based, P. falciparum Indochina, OD700, 18 h (AID 1157); details: P. falciparum Indochina infected erythrocytes, osmotic lysis OD700, 18 h; higher = more signal, called active from +8 up or from −8 down
[17] = modulators of S6 phosphorylation in cells, primary screen, cell-based, A549, cytoblot, luminescence, serum-stimulated (AID 1158); details: A549 phospho-S6 cytoblot, 5 h, higher = more signal;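 also: serum-stimulated A549 lung adenocarcinoma cells; signal is phosphorylated S6 detected by cytoblot immunostaining with HRP secondary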
[18] = target: NADPH oxidase 2 (Homo sapiens) (UniProt P04839); experiment: NOX2-dependent H2O2 signal modulators, primary screen, NOX inhibitor project, cell-based, HEK293-NOX2, PMA-stimulated, Amplex Red fluorescence (AID 1159); details: 45 min, higher = more signal, called active from +8 up or from −8 down; also: test concentration not given here
Chain of NADPH oxidase 2 (Homo sapiens) (P04839 whole entry, looked up): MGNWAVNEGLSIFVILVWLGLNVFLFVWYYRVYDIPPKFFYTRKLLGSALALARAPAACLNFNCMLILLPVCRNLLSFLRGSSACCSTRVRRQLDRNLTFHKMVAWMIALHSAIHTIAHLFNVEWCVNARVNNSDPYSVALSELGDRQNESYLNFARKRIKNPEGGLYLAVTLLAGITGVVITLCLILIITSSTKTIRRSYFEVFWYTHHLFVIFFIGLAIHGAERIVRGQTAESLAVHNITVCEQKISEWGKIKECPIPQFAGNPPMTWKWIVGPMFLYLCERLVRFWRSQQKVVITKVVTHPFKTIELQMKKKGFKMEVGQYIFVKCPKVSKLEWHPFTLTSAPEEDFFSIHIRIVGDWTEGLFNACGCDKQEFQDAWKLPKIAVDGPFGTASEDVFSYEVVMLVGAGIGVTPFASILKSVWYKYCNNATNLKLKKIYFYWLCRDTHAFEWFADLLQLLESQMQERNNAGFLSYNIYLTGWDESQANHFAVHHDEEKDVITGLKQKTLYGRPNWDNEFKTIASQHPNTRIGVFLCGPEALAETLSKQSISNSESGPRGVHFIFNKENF

[19] = target: NADPH oxidase 4 (Homo sapiens) (UniProt Q9NPH5); experiment: NOX4-dependent H2O2 signal modulators, primary screen, NOX inhibitor project, cell-based, HEK293-NOX4, tetracycline-induced, Amplex Red fluorescence (AID 1160); details: 45 min, higher = more signal, called active from +8 up or from −8 down
Chain of NADPH oxidase 4 (Homo sapiens) (Q9NPH5 whole entry, looked up): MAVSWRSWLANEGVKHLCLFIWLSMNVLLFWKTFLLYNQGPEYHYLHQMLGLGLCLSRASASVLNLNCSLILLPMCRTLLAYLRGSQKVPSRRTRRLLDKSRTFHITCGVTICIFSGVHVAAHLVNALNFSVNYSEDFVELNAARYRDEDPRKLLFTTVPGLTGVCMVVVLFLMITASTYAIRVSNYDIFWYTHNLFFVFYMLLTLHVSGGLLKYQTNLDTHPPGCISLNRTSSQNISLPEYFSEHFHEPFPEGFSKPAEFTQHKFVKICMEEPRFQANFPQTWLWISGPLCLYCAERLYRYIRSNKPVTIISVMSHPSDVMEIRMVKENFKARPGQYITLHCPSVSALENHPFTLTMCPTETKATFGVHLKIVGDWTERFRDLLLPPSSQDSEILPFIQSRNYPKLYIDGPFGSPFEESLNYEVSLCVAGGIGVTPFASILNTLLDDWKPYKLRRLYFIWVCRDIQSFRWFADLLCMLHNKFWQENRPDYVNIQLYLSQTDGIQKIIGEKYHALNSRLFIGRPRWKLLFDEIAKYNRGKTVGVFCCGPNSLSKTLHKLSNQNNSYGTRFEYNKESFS

[20] = target: NADPH oxidase 5 (Homo sapiens) (UniProt Q96PH1); experiment: NOX5-dependent H2O2 signal modulators, primary screen, NOX inhibitor project, cell-based, HEK293-NOX5, Amplex Red fluorescence (AID 1161); details: HEK293-NOX5, ionomycin, 45 min, higher = more signal
Chain of NADPH oxidase 5 (Homo sapiens) (Q96PH1 whole entry, looked up): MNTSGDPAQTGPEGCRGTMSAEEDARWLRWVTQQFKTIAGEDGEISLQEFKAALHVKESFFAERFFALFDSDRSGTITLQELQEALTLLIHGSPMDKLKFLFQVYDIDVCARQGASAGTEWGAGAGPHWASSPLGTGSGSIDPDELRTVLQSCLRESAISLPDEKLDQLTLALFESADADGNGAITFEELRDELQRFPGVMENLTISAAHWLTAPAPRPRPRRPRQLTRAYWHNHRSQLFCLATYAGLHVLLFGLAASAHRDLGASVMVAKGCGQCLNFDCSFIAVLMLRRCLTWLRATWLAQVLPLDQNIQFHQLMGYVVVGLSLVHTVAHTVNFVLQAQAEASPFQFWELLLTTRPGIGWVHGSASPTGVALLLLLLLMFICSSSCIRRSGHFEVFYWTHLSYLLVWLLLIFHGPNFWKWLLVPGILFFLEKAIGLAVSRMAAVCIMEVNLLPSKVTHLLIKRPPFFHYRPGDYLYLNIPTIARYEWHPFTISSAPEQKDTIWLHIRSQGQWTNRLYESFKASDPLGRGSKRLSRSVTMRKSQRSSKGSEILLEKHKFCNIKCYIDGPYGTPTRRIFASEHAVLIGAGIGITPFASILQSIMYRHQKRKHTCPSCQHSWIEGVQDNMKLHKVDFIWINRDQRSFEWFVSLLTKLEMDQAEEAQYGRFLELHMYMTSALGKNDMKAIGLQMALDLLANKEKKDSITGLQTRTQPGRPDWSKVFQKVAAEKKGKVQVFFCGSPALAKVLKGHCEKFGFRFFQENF

| Structure (SMILES) | composite z-score [1] | z-score [2] | z-score [3] | z-score [4] | z-score [5] | composite z-score [6] | composite z-score [7] | composite z-score [8] | composite z-score [9] | composite z-score [10] | z-score [11] | composite z-score [12] | z-score [13] | z-score [14] | z-score [15] | z-score [16] | z-score [17] | z-score [18] | z-score [19] | z-score [20] |
| --- | --- | --- | --- | --- | --- | --- | --- | --- | --- | --- | --- | --- | --- | --- | --- | --- | --- | --- | --- | --- |
| CN(C)CCCNC(=O)[C@@H]1c2ccccc2C(=O)N(Cc2ccccc2C(F)(F)F)[C@H]1c1ccc(CO)cc1 | 0.0246 | -0.574 (inactive) | 0.405 (inactive) | -0.206 (inactive) | -0.951 (inactive) | -0.734 | -0.16 | 0.0406 | -0.0393 | 0.547 | 1.77 (inactive) | -0.103 | 2.54 (inactive) | 0.793 (inactive) | 1.21 (inactive) | 0.64 (inactive) | -0.0975 | 0.383 (inactive) | 1.03 (inactive) | 1.11 |
| C[C@@H]1ON(c2ccccc2)[C@H](c2ccccc2)[C@H]1C(=O)O | -0.0071 | 0.343 (inactive) | -0.525 (inactive) | 0.308 (inactive) | 0.411 (inactive) | 0.0265 | 0.134 | 0.404 | -0.115 | 1.01 | -0.0929 (inactive) | 0.106 | 0.348 (inactive) | -0.299 (inactive) | -0.142 (inactive) | -0.136 (inactive) | 0.0366 | -0.436 (inactive) | 0.24 (inactive) | 0.46 |
| C[C@@H]1NC(=O)C([C@@H](C)OCc2ccccc2)NC(=O)[C@@]23C(=O)N[C@@H](Cc4ccccc4)C2[C@H](C)[C@@]2(C)O[C@H]2C3/C=C/C/C=C\CNC1=O (stereo not given in full) | 0.0076 | -0.371 (inactive) | 0.571 (inactive) | -0.507 (inactive) | 0.428 (inactive) | -1.07 | -0.25 | 0.0772 | 0.0936 | 1.12 | -0.999 (inactive) | -0.147 | 2.36 (inactive) | -0.169 (inactive) | 0.604 (inactive) | 0.182 (inactive) | -0.093 | 0.715 (inactive) | -0.942 (inactive) | 0.467 |
| O=C1O[C@H](c2ccccc2)[C@H](c2ccccc2)N2[C@H]1[C@@H](C(=O)N1CCN(c3ncccn3)CC1)[C@]1(C(=O)Nc3ccc(C#CCCO)cc31)[C@H]2c1ccc(O)cc1 | 0.313 | -0.522 (inactive) | -0.218 (inactive) | 0.0653 (inactive) | 0.253 (inactive) | 1.05 | 0.0111 | 0.161 | 0.0065 | 0.429 | -0.951 (inactive) | 0.208 | 1.28 (inactive) | 0.436 (inactive) | 1.2 (inactive) | 0.0991 (inactive) | 0.201 | 0.84 (inactive) | 0.722 (inactive) | 1.41 |
| COCCOC(=O)N1C(=O)[C@@]2(c3cc(C#CCC(C(=O)OC)C(=O)OC)ccc31)[C@H](C(=O)Nc1nc3ccccc3s1)[C@H]1C(=O)O[C@H](c3ccccc3)[C@H](c3ccccc3)N1[C@@H]2c1ccc(O)cc1 | 0.624 | -0.869 (inactive) | 0.446 (inactive) | -1.14 (inactive) | 0.316 (inactive) | 1.27 | 0.326 | 0.391 | 0.0756 | 1.84 | 0.0976 (inactive) | 0.786 | 1.3 (inactive) | 0.575 (inactive) | -0.0813 (inactive) | 0.751 (inactive) | -0.0525 | 1.59 (inactive) | -1.11 (inactive) | 0.755 |
| O=C(O)[C@H](Cc1ccccc1)n1cc(C2(O)CCCCC2)nn1 | 0.0358 | 0.316 (inactive) | 0.552 (inactive) | 0.367 (inactive) | 0.317 (inactive) | -0.338 | -0.0221 | 0.221 | 0.327 | -0.0164 | -0.976 (inactive) | 0.592 | 0.0438 (inactive) | -0.879 (inactive) | -0.472 (inactive) | -0.281 (inactive) | 0.347 | 1.01 (inactive) | 0.715 (inactive) | 0.31 |
| O=C1NC(=O)C2C1C=CC(C(O)c1ccc([N+](=O)[O-])cc1)N2Nc1ccccn1 (stereo not given) | -0.0851 | 1.06 (inactive) | -0.295 (inactive) | -0.133 (inactive) | -0.728 (inactive) | -0.115 | -0.0059 | 0.419 | -0.306 | -0.371 | -0.55 (inactive) | -0.112 | 0.406 (inactive) | 0.74 (inactive) | 0.067 (inactive) | 0.581 (inactive) | -0.466 | -0.728 (inactive) | -2.61 (inactive) | -1.96 |
| CC(C)=C1C(=O)C(c2ccccc2)=C2CN3C(=O)N(CCc4ccccc4)C(=O)[C@]3(C)[C@H]21 | -0.0006 | -2.42 (inactive) | 0.64 (inactive) | 0.0177 (inactive) | 0.839 (inactive) | 0.509 | -0.016 | -0.656 | -0.124 | -0.223 | -2.52 (inactive) | 0.298 | 28.2 (active) | 24.2 (active) | 1.63 (inactive) | 1.62 (inactive) | -0.832 | -1.16 (inactive) | -1.55 (inactive) | -0.718 |
